Among the data in PubChem BioAssay are z-score and composite z-score values, retold here.

Assay [1] in a line: optical density shifts of acrAB sulA E. coli – strain DRC41, OD650, 48 h, E. coli filamentation inducer project, primary screen (AID 1152).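 Further: E. coli MC1000 strain DRC41 lacking acrAB efflux pump and sulA.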 The settings on record: higher = more signal, called active from +8 up or from −8 down.
Assay [2] in a line: probe aLefty1 binding on compound microarray – biochemical, small-molecule microarray, 635/667 nm fluorescence, primary screen (AID 1153).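 Further: score merges spot fluorescence with signal-to-noise ratio from the scanned slide images.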 The conditions noted are these: higher = more signal.
The nature of assay [3]: plasmodial surface anion channel blockers, osmotic lysis – cell-based, P. falciparum Indochina, OD700, 1 h, primary screen (AID 1154). The settings on record: P. falciparum Indochina infected RBC osmotic lysis, higher = more signal, called active from +8 up or from −8 down.
Assay [4] is described as follows: plasmodial surface anion channel blockers, osmotic lysis – cell-based, P. falciparum Indochina, OD700, 2 h, primary screen (AID 1155).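 Further: lysis reports solute entry through the parasite surface anion channel PSAC.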 The settings on record: P. falciparum Indochina infected erythrocytes, higher = more signal, called active from +8 up or from −8 down.
Assay [5] can be described thus: changes in parasitized red cell lysis, either direction – P. falciparum Indochina, OD700, 3 h, PSAC antagonist project, primary screen (AID 1156). The settings on record: P. falciparum-infected erythrocytes, osmotic lysis, higher = more signal, called active from +8 up or from −8 down.
A short description of assay [6]: plasmodial surface anion channel blockers, osmotic lysis – cell-based, P. falciparum Indochina, OD700, 18 h, primary screen (AID 1157). The conditions noted are these: P. falciparum Indochina infected erythrocytes, osmotic lysis OD700, 18 h; higher = more signal, called active from +8 up or from −8 down.
Assay [7] in a line: S6 kinase pathway phospho-S6 level changes – cell-based, A549, cytoblot, luminescence, serum-stimulated, primary screen (AID 1158).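 Further: serum-stimulated A549 lung adenocarcinoma cells; signal is phosphorylated S6 detected by cytoblot immunostaining with HRP secondary.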 The conditions noted are these: 5 h, higher = more signal.
For assay [8], the target named is NADPH oxidase 2 (Homo sapiens) (UniProt P04839). Description: compounds shifting NOX2 Amplex Red fluorescence – cell-based, HEK293-NOX2, PMA-stimulated, NOX inhibitor project, primary screen (AID 1159). Further: test concentration not given here. The settings on record: 45 min, higher = more signal, called active from +8 up or from −8 down.
Assay [9] has as its target NADPH oxidase 4 (Homo sapiens) (UniProt Q9NPH5). The experiment in a line: compounds shifting NOX4 Amplex Red fluorescence – cell-based, HEK293-NOX4, tetracycline-induced, NOX inhibitor project, primary screen (AID 1160). The settings on record: HEK293-NOX4, Amplex Red H2O2 fluorescence, 45 min; higher = more signal, called active from +8 up or from −8 down.
The target in assay [10] is NADPH oxidase 5 (Homo sapiens) (UniProt Q96PH1). The experiment in a line: compounds shifting NOX5 Amplex Red fluorescence – cell-based, HEK293-NOX5, NOX inhibitor project, primary screen (AID 1161). The settings on record: HEK293-NOX5, ionomycin, 45 min, higher = more signal.
Assay [11] in a line: compound effects on lung adenocarcinoma cell viability – A549, calcein-AM fluorescence, 48 h, basal, profiling panel (AID 1162). Further: test concentration not given here. The settings on record: higher = more signal.
The nature of assay [12]: compound effects on differentiated 3T3-L1 adipocyte viability – cell-based, 3T3-L1 adipocytes, calcein-AM fluorescence, 48 h, basal, profiling panel (AID 1163). Further: test concentration not given here. The settings on record: 3T3-L1 adipocytes viability, higher = more signal.
Assay [13] in a line: compound effects on hepatocellular carcinoma cell viability – HepG2, calcein-AM fluorescence, 48 h, basal, profiling panel (AID 1164). Further: test concentration not given here. The settings on record: higher = more signal.
Assay [14] is described as follows: compound effects on multiple myeloma cell viability – MM1S, calcein-AM fluorescence, 48 h, basal, profiling panel (AID 1165). Further: test concentration not given here. The conditions noted are these: higher = more signal.
The nature of assay [15]: calcein-AM signal in unstimulated myeloma cells – cell-based, calcein-AM fluorescence, 48 h, PK04 Diversity Set, profiling panel (AID 1166).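 Further: cells grown under basal conditions without added stimulus; test concentration not given here.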 The settings on record: RPMI8226 myeloma viability, higher = more signal.
Assay [16] in a line: JC-1 mitochondrial signal, unstimulated HepG2 cells – cell-based, JC-1 fluorescence, 24 h, 100 nL compound, profiling panel (AID 1167). Further: test concentration not given here. The settings on record: HepG2 mitochondrial potential, higher = more signal.
Assay [17] in a line: JC-1 mitochondrial signal, unstimulated adipocytes – cell-based, JC-1 fluorescence, 3T3-L1 adipocytes, 24 h, 100 nL compound, profiling panel (AID 1168). Further: test concentration not given here. The conditions noted are these: JC-1 mitochondrial fluorescence, higher = more signal, called active from +8 up or from −8 down.
Assay [18] in a line: JC-1 mitochondrial signal, unstimulated myeloma cells – cell-based, JC-1 fluorescence, RPMI8226, 24 h, 100 nL compound, profiling panel (AID 1169). Further: test concentration not given here. The conditions noted are these: JC-1 mitochondrial potential fluorescence, higher = more signal.
Assay [19] can be described thus: JC-1 mitochondrial signal, unstimulated MM1S myeloma – cell-based, JC-1 fluorescence, 24 h, 100 nL compound, profiling panel (AID 1170). Further: test concentration not given here. The settings on record: MM1S mitochondrial potential, higher = more signal.
Assay [20] in a line: resazurin metabolic signal in A549 cells – cell-based, resazurin fluorescence, 24 h, PK04 Diversity Set, profiling panel (AID 1171). Further: test concentration not given here. The settings on record: A549 viability, higher = more signal, called active from +8 up or from −8 down.

Activity calls are given as the source filed them.

Chain of NADPH oxidase 5 (Homo sapiens) (Q96PH1 whole entry, looked up): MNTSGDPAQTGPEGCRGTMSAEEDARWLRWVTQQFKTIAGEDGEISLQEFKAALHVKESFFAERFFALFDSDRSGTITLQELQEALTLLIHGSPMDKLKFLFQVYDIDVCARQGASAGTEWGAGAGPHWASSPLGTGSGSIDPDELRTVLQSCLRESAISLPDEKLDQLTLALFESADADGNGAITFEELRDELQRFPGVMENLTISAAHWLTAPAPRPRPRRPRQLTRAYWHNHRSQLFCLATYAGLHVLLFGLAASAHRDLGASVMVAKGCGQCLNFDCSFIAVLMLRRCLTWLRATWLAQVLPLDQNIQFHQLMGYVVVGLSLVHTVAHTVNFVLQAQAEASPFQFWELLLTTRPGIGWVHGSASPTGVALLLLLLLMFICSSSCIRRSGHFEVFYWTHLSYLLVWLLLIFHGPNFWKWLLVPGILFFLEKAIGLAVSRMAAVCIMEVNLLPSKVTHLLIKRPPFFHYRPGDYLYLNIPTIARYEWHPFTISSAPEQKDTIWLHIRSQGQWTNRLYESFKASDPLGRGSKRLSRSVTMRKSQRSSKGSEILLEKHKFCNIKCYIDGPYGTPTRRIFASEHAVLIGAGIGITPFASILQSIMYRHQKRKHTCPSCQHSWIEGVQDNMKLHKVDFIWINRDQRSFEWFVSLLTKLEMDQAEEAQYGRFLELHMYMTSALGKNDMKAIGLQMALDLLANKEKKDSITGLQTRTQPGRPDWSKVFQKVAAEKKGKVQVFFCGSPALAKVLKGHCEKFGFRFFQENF
Chain of NADPH oxidase 4 (Homo sapiens) (Q9NPH5 whole entry, looked up): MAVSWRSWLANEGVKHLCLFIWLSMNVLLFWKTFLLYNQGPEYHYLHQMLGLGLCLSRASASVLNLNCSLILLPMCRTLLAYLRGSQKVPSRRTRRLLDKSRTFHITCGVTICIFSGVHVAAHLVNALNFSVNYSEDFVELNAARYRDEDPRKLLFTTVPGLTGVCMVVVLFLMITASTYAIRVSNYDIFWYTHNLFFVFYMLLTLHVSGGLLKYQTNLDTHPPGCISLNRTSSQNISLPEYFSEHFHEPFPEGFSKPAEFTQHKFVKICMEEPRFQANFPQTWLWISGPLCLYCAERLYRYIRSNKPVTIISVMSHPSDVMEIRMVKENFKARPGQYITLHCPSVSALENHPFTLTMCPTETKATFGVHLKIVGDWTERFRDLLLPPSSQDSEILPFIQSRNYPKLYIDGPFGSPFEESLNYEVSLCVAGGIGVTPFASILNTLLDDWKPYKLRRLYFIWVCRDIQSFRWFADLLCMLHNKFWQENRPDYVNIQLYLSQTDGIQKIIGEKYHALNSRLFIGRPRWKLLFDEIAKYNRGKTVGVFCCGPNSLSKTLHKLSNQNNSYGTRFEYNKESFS
Chain of NADPH oxidase 2 (Homo sapiens) (P04839 whole entry, looked up): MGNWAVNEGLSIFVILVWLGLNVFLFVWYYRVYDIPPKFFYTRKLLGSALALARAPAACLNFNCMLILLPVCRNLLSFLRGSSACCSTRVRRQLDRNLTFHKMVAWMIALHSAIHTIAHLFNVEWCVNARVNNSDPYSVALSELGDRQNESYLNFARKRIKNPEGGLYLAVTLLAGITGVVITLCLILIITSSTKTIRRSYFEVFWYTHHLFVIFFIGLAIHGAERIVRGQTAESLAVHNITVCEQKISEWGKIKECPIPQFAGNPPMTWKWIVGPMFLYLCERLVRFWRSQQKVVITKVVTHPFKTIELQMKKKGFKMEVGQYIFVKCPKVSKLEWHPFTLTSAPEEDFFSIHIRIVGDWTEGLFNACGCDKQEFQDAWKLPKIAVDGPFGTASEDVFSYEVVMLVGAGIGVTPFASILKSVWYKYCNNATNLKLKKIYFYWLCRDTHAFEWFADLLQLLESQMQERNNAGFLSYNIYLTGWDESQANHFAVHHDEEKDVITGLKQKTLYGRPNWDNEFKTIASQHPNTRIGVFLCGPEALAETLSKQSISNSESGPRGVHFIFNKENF

Regarding `Cc1c(NC(=O)/C(C#N)=C/c2ccccc2Cl)c(=O)n(-c2ccccc2)n1C`, the z-score is 1.32 (inactive) in assay [1]; 0.471 (inactive) in [3]; -1.52 (inactive) in [4]; -0.945 (inactive) in [5]; -1.34 (inactive) in assay [6]; 1.22 in [7]. Also, the z-score in [8] is -3.65 (inactive); in assay [9], -0.56 (inactive); in assay [10], 0.29; in assay [11], 1.62; in assay [12], 0.228; in assay [13] it was 1.02. Moreover, the z-score in [14] was 0.867; in assay [15] it was 1.52; in assay [16], 0.771; in assay [17], 1.14 (inactive); in [18], -0.0416; in assay [19] it was -1.04. Besides, the z-score in [20] is -0.357 (inactive). In addition, in assay [2], the composite z-score is -0.296.

With `C=C(COC)C(=O)CC[C@@H](OC(=O)c1cccnc1)c1ccccc1OCCO`, the z-score is 0.0001 (inactive) in assay [1]; 21.2 (active) in [3]; 2.88 (inactive) in assay [4]; 0.793 (inactive) in assay [5]; 0.65 (inactive) in assay [6]; -0.347 in assay [7]. In addition, the z-score in assay [8] was -2.12 (inactive); in [9], -0.369 (inactive); in assay [10] it was -1.4; in assay [11], -0.0755; in [12], 0.46; in assay [13] it was -1.16. Also, the z-score in assay [14] was -3.38; in [15], -3.82; in [16], -0.758; in assay [17], 1.08 (inactive); in [18], -0.67; in [19], -2.43. In [20], the z-score is 0.1 (inactive). In assay [2], the composite z-score was -0.106.

As to `C=CC[C@H](OC(=O)Nc1ccc(SC)cc1)c1ccc(OCCO)cc1`, the z-score in assay [1] was -0.393 (inactive); in assay [3] it was 31 (active); in [4], 17.3 (active); in assay [5], 3.54 (inactive); in [6], 1.58 (inactive); in assay [7] it was -0.161. Moreover, the z-score is -1.96 (inactive) in assay [8]; -0.438 (inactive) in assay [9]; -1.34 in assay [10]; -0.542 in assay [11]; -0.228 in assay [12]; -0.91 in assay [13]. Also, the z-score in assay [14] was -0.75; in assay [15] it was 0.329; in assay [16] it was -1.68; in assay [17] it was -0.313 (inactive); in assay [18], -0.309; in assay [19], -0.227. Moreover, the z-score in assay [20] was 0.631 (inactive). The composite z-score in [2] was -0.0987.

For `C=C(CCCC)C(=O)CC[C@@H](OC(=O)c1cccnc1)c1ccc(OCCO)cc1`, the z-score is -0.704 (inactive) in assay [1]; 20.2 (active) in assay [3]; 4.63 (inactive) in assay [4]; -0.367 (inactive) in assay [5]; 0.774 (inactive) in assay [6]; -0.58 in [7]. Further, the z-score is -1.3 (inactive) in [8]; -0.918 (inactive) in assay [9]; -1.39 in [10]; 0.67 in [11]; 0.866 in [12]; 0.376 in assay [13]. Besides, the z-score is -3.34 in assay [14]; -2.89 in [15]; -0.279 in assay [16]; -0.188 (inactive) in assay [17]; -0.673 in assay [18]; -0.652 in assay [19]. Also, the z-score in assay [20] is 0.116 (inactive). The molecule also yielded a composite z-score in assay [2] of 0.178.

Regarding `COCCCNC(=O)[C@@H]1c2ccccc2C(=O)N(C2Cc3ccccc3C2)[C@H]1c1ccc(CO)cc1`, the z-score was 0.748 (inactive) in [1]; 3.1 (inactive) in assay [3]; 1.18 (inactive) in assay [4]; 0.65 (inactive) in assay [5]; 0.476 (inactive) in assay [6]; -0.256 in assay [7]. The z-score in [8] is -0.193 (inactive); in assay [9] it was 0.444 (inactive); in [10], -0.0459; in assay [11], 1.12; in assay [12] it was 0.275; in [13], 0.165. The z-score in [14] was 0.155; in assay [15], 0.261; in [16], 2.94; in assay [17], -0.17 (inactive); in [18] it was 0.217; in assay [19] it was 0.494. The z-score in assay [20] is 0.58 (inactive). Besides, the composite z-score in assay [2] was -0.0603.

On to `CC(=O)NCCCC[C@@H]1NC(=O)[C@@H]2C[C@H](C(=O)NCCCCCCN)[C@H](c3cccc(OCCO)c3)N2C1=O`, for which the z-score was -0.813 (inactive) in assay [1]; 9.65 (active) in assay [3]; 0.503 (inactive) in assay [4]; 0.819 (inactive) in assay [5]; 0.351 (inactive) in assay [6]; -0.42 in assay [7]. The z-score in [8] is 0.892 (inactive); in assay [9] it was 0.353 (inactive); in [10] it was -0.568; in assay [11], -0.182; in [12] it was 0.691; in assay [13], 0.268. Further, the z-score in assay [14] is 0.213; in assay [15], -0.413; in [16], -1.26; in assay [17], -0.0165 (inactive); in assay [18] it was 0.648; in assay [19], 0.0193. In [20], the z-score is -0.358 (inactive). Besides, in assay [2], the composite z-score is 0.0455.

As for `COc1ccc(C(O)C2C=CC3C(=O)N(c4ccccc4)C(=O)C3N2Nc2ccccc2F)cc1` (stereo not given), the z-score is -1.19 (inactive) in assay [1]; 4.67 (inactive) in [3]; 1.33 (inactive) in [4]; 0.0183 (inactive) in [5]; 0.635 (inactive) in assay [6]; -0.331 in assay [7]. The z-score in [8] is -1.34 (inactive); in assay [9], -3.63 (inactive); in assay [10], -1.7; in assay [11] it was -0.775; in assay [12], 0.406; in assay [13], -0.596. For the same molecule, the z-score is -0.808 in assay [14]; -2.08 in [15]; -0.334 in [16]; -0.149 (inactive) in assay [17]; -0.288 in [18]; -0.855 in assay [19]. Also, the z-score in [20] is 0.21 (inactive). The composite z-score in assay [2] stood at 0.167.

Turning to `O=C(O)[C@H]1C[C@H]2C(=O)N[C@@H](Cc3ccccc3)C(=O)N2[C@H]1c1cccc(OCCO)c1`, the z-score in assay [1] is 0.262 (inactive); in [3], 4.38 (inactive); in [4], 0.547 (inactive); in [5], -2.49 (inactive); in [6], 0.204 (inactive); in assay [7], 0.146. Moreover, the z-score in assay [8] is -3.4 (inactive); in assay [9], -4.87 (inactive); in assay [10], -2.33; in [11], 1.11; in assay [12], -0.218; in assay [13] it was 0.259. Moreover, the z-score is -3.41 in assay [14]; -0.958 in [15]; 1.64 in assay [16]; -0.169 (inactive) in assay [17]; -0.299 in [18]; -1.18 in assay [19]. The z-score in assay [20] is 0.75 (inactive). Moreover, in assay [2], the composite z-score stood at 0.121.

For `O=C1C2C=CC(C(O)c3ccco3)N(Nc3ccccc3)C2C(=O)N1c1ccccc1` (stereo not given), the z-score was -0.292 (inactive) in assay [1]; 0.89 (inactive) in assay [3]; -0.0044 (inactive) in assay [4]; -0.284 (inactive) in assay [5]; 0.851 (inactive) in assay [6]; -0.647 in [7]. Also, the z-score is -1.61 (inactive) in assay [8]; -2.98 (inactive) in assay [9]; -2.52 in [10]; 0.133 in assay [11]; -1.03 in [12]; 0.473 in assay [13]. The z-score was 0.249 in assay [14]; 0.458 in assay [15]; -0.45 in assay [16]; 0.255 (inactive) in [17]; -0.364 in [18]; -0.267 in assay [19]. Further, the z-score in assay [20] is 0.649 (inactive). Besides, the composite z-score in assay [2] is -0.0302.
